From PubChem
Pf Dd2 inh – qHTS Primary assay for Inhibitors of Plasmodium falciparum Dd2 growth in vitro. Potency, µM (doses to about 28.9 µM), hits mostly inhibitors. P. falciparum Dd2 growth, SYBR Green, 72 h. actives 4.3% (n = 120,000); active means well fitted inhibition curve with a large enough effect; further: nearly all actives have a fitted effect of over 65% in size
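Infected erythrocytes (Dd2, 0.3% parasitemia, 2.5% hematocrit final) are added to compound in RPMI-1640/Albumax II medium, grown 72 h at 37C in low oxygen, then lysed with saponin/Triton-X containing SYBR Green and read by fluorescence.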
Each line names hits and unclear results; the compound was inactive in the other large screens. The full list was thinned out, with hits kept by preference.

COc1cc(CN2CCC(CO)(CN3CCCC3)CC2)ccc1F	Pf Dd2 inh 7.9µM
COCCc1noc(-c2nc(-c3ccc4c(c3)OCO4)no2)n1	none
Cc1nc2c(c(-c3ccc(Cl)cc3)n1)CN([S+](=O)([O-])c1ccsc1)CC2	none
O=S(=O)(c1cccc(Cl)c1)c1nnn2c1nc(NC1CCCC1)c1sccc12	Pf Dd2 inh 13µM
COc1ccccc1N1CCN(C(=O)c2cc(-c3ccccc3O)on2)CC1	none
CN1CCCN(C(=O)CCc2ccccc2)c2ccccc21	none
Cc1ccc(-n2ncc(C(=O)N3CCN(c4cccc(C)c4)C(C)C3)c2C2CCN(C(=O)OC(C)(C)C)CC2)cc1 (centres undefined)	Pf Dd2 inh 4.47µM
Cc1ccc(C2NC(=O)c3n[nH]c(-c4cccs4)c32)cc1 (centres undefined)	none
COc1ccccc1N1CCN(C(CNC(=O)C(=O)NCCN(C)C)c2cccnc2)CC1 (centres undefined)	none
Cc1cc(C)n(CC(=O)N[C@@H]2CN(C)C[C@H]2CN(C)C)n1	none
CC(=O)NCc1cn[nH]c1-c1ccc(Cl)cc1	none
COc1cccc(-c2noc(Nc3ccc4c(c3)OCO4)n2)c1	none
O=C(NCCc1ccccc1)c1ccc(CSc2nc3ccncc3n2Cc2ccccc2)cc1	Pf Dd2 inh 8.9µM
CC[C@@]1(C(=O)O)C[C@H](C(=O)NC(CO)CO)[C@H](c2ccc(OC)cc2)N1C	none
O=c1[nH]c(C2CCCN([S+](=O)([O-])c3cccc(C(F)(F)F)c3)C2)nn1-c1cccc(Cl)c1 (centres undefined)	none
Cc1ccc(OCC(=O)N2CCC(c3noc(-c4ccncc4)n3)C2)cc1 (centres undefined)	none
CCOC(=O)C1CCN(c2nc3c(S(=O)(=O)c4ccccc4)nnn3c3ccc(Cl)cc23)CC1	Pf Dd2 inh 8.9µM
COc1ccc(CN2Cc3[nH]cnc3C[C@H]2c2nc(C(C)C)no2)cc1	none
Cc1ccc(-c2ncc(C(=O)N(C)Cc3nc(CC(C)C)no3)c(=O)[nH]2)cc1	none
O=C(c1ccc2c(c1)OCO2)N1CCCC2(CNc3ccccc3[S+](=O)([O-])N2)C1 (centres undefined)	none
COc1cc(OC)nc(N2C[C@H]3OC(=O)N(CCN4CCCCC4)[C@H]3C2)n1	none
CCc1ccc(NC(=O)C(=O)NCC(c2cccnc2)N2CCN(C)CC2)cc1 (centres undefined)	none
CN(C)C[C@@H]1CN(S(C)(=O)=O)C[C@H]1NC(=O)c1ncccn1	none
CC1=NOC2(CCN(Cc3ccc(N(C)C)cc3)CC2)C1	Pf Dd2 inh 10µM
Cc1ccc(C(=O)N2CCCCCNC(=O)[C@@H]3CCCC[C@@H]32)s1	none
O=C(NC1CC1)[C@@H]1CN(Cc2cccnc2)C[C@H]1CO	none
COc1cccc(CN2CCCn3nc(C)c(-c4cnccc4C)c32)c1	none
Cc1nnn2c(C(=O)N3CCOCC3)cccc12	none
Cc1ccc(CNc2ccc3nnc(C4CCC4)n3n2)o1	Pf Dd2 inh 7.1µM
COC1CN(c2cccc(F)c2)C12CCN(C(=O)CCC1CCCC1)CC2 (centres undefined)	none
Cc1cccc(NC(=O)CSc2nc3c([nH]c4ccccc43)c(=O)n2C)c1C	none
Cc1ccc(N2CCN(c3nc4ccc(C(=O)c5ccccc5)cc4n4cnnc34)CC2)c(C)c1	none
CCN(Cc1ccccc1)C(=O)CCC[C@@H]1[C@H]2CCCN3CCC[C@@H](CN1C(=O)c1ccccc1)[C@@H]23	Pf Dd2 inh 2µM
O=C(Nc1sc2c(c1C(=O)Nc1ccc(Cl)cc1)CCCC2)c1cccs1	none
CN1CCC(Oc2nccnc2N2CCOCC2)C1 (centres undefined)	none
COc1cccc(C(=O)N2CCC(N3C(=O)CCC3C(=O)NCc3ccccc3)CC2)c1C (centres undefined)	none
CCCC1CCN(C(=O)c2coc(COc3ccc4ccc(OC)cc4c3)n2)C1 (centres undefined)	none
O=C(NCCc1ccccc1)N(C1CCOCC1)C1CCN(Cc2ccsc2)CC1	none
COCCn1cnnc1CN(C)C(=O)c1ccc2nc(C)cn2c1	none
Cc1cc(C)c2c(=O)c3c(oc2c1)C(=O)N(Cc1ccco1)C3c1ccccc1F (centres undefined)	none
Nc1ncc(-c2ccc(-c3cc(NC4CCCC4)nc4[nH]ccc34)cc2)[nH]1	Pf Dd2 inh 8.9µM
CN(CC[C@H]1CN(C(=O)NC2CCCCC2)CC[C@H]1CC(=O)O)c1ccccc1	none
CN1CCC(CNc2ncc(C(C)(C)C(=O)O)c(N3CCOCC3)n2)CC1	none
COc1ccccc1CC(=O)NCCn1cccc1-c1nc(-c2ccccc2)no1	Pf Dd2 inh 8.9µM
COc1ccc(CC(=O)Nc2sc3c(c2C(=O)Nc2c(C)cccc2C)CCCCC3)cc1	none
O=C(Cn1ccn2nc3c(c2c1=O)CCCC3)NCCCc1ccccc1	none
Cc1ccc(C)c(Cn2ccn3nc(-c4ccccc4)c(CO)c3c2=O)c1	none
COc1ccc2c(c1)OCC(CNC(=O)c1ccc(-c3nnn(C)n3)cc1)C2 (centres undefined)	none
O=C(C1CCN(S(=O)(=O)N2CCOCC2)CC1)N1CCCC(c2nc(C3CCOCC3)no2)C1 (centres undefined)	none
c1ccc(CN2CCNc3cc(-c4cccnc4)ncc3C2)cc1	none
Cc1ccc(-c2nnc(Nc3ccc(F)cc3)c3ccccc23)cc1S(=O)(=O)NC(C)C	Pf Dd2 inh 11µM
COc1cccc(C(=O)Nc2ccccc2-c2nnc(-c3cccc(OC)c3)o2)c1	none
O=C(NCC1CCCCC1)c1ccc(CN2C(=O)NC3(CCS(=O)(=O)CC3)C2=O)cc1	none
O=c1ncn(CC2CC2)c2ccc(-c3ccc(F)cc3F)nc12	none
Cc1ccc(NC(=O)C2CCN(C(=O)c3ncn4c3COC(c3ccc(F)cc3)C4)CC2)cc1Cl (centres undefined)	none
COc1cccc(Cn2c(C)c(CNC3CCCCC3)c(C(=O)O)c2C)c1	none
O=C(Cc1c[nH]c2ncc(-c3ccc(F)c(Cl)c3)cc12)NCc1cccnc1	Pf Dd2 inh 4.5µM
CC(=O)c1ccc(NC(=O)O[C@@H]2CO[C@H]3[C@@H]2OC[C@@H]3n2nnnc2-c2ccc(-c3ccccc3)cc2)cc1	none
CC(C)(C)C(=O)N1CCC(c2nn(-c3ccc(Cl)cc3)c(=O)[nH]2)CC1	Pf Dd2 inh 8.9µM
CCOCCC(=O)N1CC[C@@H]2[C@@H](CCC(=O)N2CCc2ccccn2)C1	none
COc1ccccc1CN1CCc2nc(C(=O)N3CCOCC3)oc2CC1	none
Cc1ccc(C2=NC3(CCN(C(=O)c4ccccc4Cl)CC3)ON2)cc1	none
Cc1cccc(Cn2nnc(C(=O)Nc3cc(C)ccc3C)c2N)c1	Pf Dd2 inh 2µM
CCOCCOC1CCN(S(=O)(=O)Cc2ccccc2F)CC1	none
CCOc1ccc2oc(=O)cc(CN3CCN(Cc4ccc(C)cc4)CC3)c2c1	none
COc1ccc(C2Cn3cnc(C(=O)N4CCC(C(=O)Nc5ccccc5F)CC4)c3CO2)cc1 (centres undefined)	Pf Dd2 inh 11.2µM
CCn1c(=O)n(CC)c2cc(N3CCCCC3)c(NC(=O)Nc3ccccc3Cl)cc21	Pf Dd2 inh 10µM
CC(=O)N1CCC2(CC1)OC(=O)N(Cc1ccccc1F)C2(C)c1ccccc1 (centres undefined)	none
Cc1c(CC(=O)NC(C)C2CC2)c2c(n1Cc1ccccc1F)CCCC2=O (centres undefined)	Pf Dd2 inh 10µM
COCCN1CCCCCC(O)c2cc(C(=O)NCCc3c[nH]c4ccccc34)ccc21 (centres undefined)	Pf Dd2 inh 5.01µM
Cc1ccc(C(=O)N(C)Cc2ccc(-c3ccccc3)cc2)cc1	none
O=C(Cc1ccc(Cl)cc1)N1CCC(c2n[nH]c(=O)n2-c2ccccc2)CC1	none
COc1ccccc1CN1CCC(n2cc[nH]c2=O)CC1	none
Cn1nnc(-c2cccc(NC(=O)Cn3nc4c(cc3=O)CCCC4)c2)n1	none
CCCn1nc(C)cc1CN(CC)C(=O)c1cc[nH]c1C1CCCNC1 (centres undefined)	none
O=C1CCCCC(C(=O)NCCc2ccccc2)N1 (centres undefined)	none
CC1=C[C@@H](CNC(=O)C(C)(C)C)[C@H](C(C)C)C[C@H]1Cc1nnc(-c2ccccc2F)o1	none
